# In the supplement of paper PMC6522484:
# ± gives the standard deviation of the averaged measurements.
# Tests used:
# DLD1 [1] = test: cell viability (CellTiter-Glo) relative to plate median (fraction of plate median); higher = more viable cells; conditions: 10 µM, treatment time 24 h
# Procedure, shortened: (§1)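 Colorectal cancer cell lines carrying stably transduced lentiviral TCF/Wnt firefly luciferase reporters (7TFP or TCF4/Wnt) were plated in 384-well plates and treated 24 h later with kinase inhibitor library compounds at a final 10 µM for 24 h. Firefly luciferase or CellTiterGlo luminescence was read on parallel plates with a Tecan F500 reader. Signals were normalised per well to the plate median in webcellHTS2 (additive, no log transformation), and values are the mean of two independent replicates.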
# HCT116 [2] = test: as above; conditions: 10 µM; treatment time 24 h; reporter: TCF4/Wnt
# Procedure, shortened: as §1
# SW480 [3] = test: as above; conditions: 10 µM; treatment time 24 h; reporter: 7TFP
# Procedure, shortened: as §1
# DLD1 [4] = test: TCF/Wnt firefly luciferase reporter signal relative to plate median (fraction of plate median); higher = higher Wnt reporter signal; conditions: 10 µM, treatment time 24 h
# Procedure, shortened: as §1
# HCT116 [5] = test: as above; conditions: 10 µM; treatment time 24 h; reporter: TCF4/Wnt
# Procedure, shortened: as §1
# SW480 [6] = test: as above; conditions: 10 µM; treatment time 24 h; reporter: 7TFP
# Procedure, shortened: as §1
# DLD1 [7] = test: cell viability (CellTiter-Glo) relative to plate median (fraction of plate median); higher = more viable cells; conditions: 5 µM; treatment time 24 h; reporter: 7TFP
# Procedure, shortened: (§2)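 Each entry is a luminescence signal normalised to the plate median, averaged over independent replicates. The replicate count was two, and the cells were colorectal cancer lines with stable lentiviral TCF/Wnt firefly luciferase reporters exposed to library compounds at a final 5 µM for 24 h. Firefly luciferase and CellTiterGlo were measured on parallel plates.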
# HCT116 [8] = test: as above; conditions: 5 µM; treatment time 24 h; reporter: TCF4/Wnt
# Procedure, shortened: as §2
# SW480 [9] = test: as above; conditions: 5 µM; treatment time 24 h; reporter: 7TFP
# Procedure, shortened: as §2
# DLD1 [10] = test: TCF/Wnt firefly luciferase reporter signal relative to plate median (fraction of plate median); higher = higher Wnt reporter signal; conditions: 5 µM; treatment time 24 h; reporter: 7TFP
# Procedure, shortened: as §2
# SW480 [11] = test: as above; conditions: 5 µM; treatment time 24 h; reporter: 7TFP
# Procedure, shortened: as §2
structure (smiles),measurement,setting,value
Oc1cc(O)cc(/C=C/c2ccc(O)c(O)c2)c1 [Piceatannol],cell viability,DLD1 [1]; reporter: 7TFP,1.12 ± 0.042
same,cell viability,DLD1 [1]; reporter: TCF4/Wnt,1.07 ± 0.057
same,cell viability,HCT116 [2],1.19 ± 0.14
same,cell viability,SW480 [3],0.863 ± 0.0085
same,TCF/Wnt firefly luciferase reporter signal,DLD1 [4]; reporter: 7TFP,1.44 ± 0.15
same,TCF/Wnt firefly luciferase reporter signal,DLD1 [4]; reporter: TCF4/Wnt,1.66 ± 0.37
same,TCF/Wnt firefly luciferase reporter signal,HCT116 [5],1.455 ± 0.0071
same,TCF/Wnt firefly luciferase reporter signal,SW480 [6],1.44 ± 0.12
CC(=O)OCC(=O)[C@@]1(O)[C@H](OC(C)=O)C[C@H]2[C@@H]3CCC4=CC(=O)C=C[C@]4(C)[C@@]3(F)[C@@H](O)C[C@@]21C,cell viability,DLD1 [7],1.01 ± 0.069
same,cell viability,HCT116 [8],1.09 ± 0.057
same,cell viability,SW480 [9],1.03 ± 0.052
same,TCF/Wnt firefly luciferase reporter signal,DLD1 [10],1.1 ± 0.26
same,TCF/Wnt firefly luciferase reporter signal,SW480 [11],0.894 ± 0.069
CCc1cc(C(N)=S)ccn1,cell viability,DLD1 [7],0.964 ± 0.035
same,cell viability,HCT116 [8],1.02 ± 0.028
same,cell viability,SW480 [9],0.987 ± 0.0071
same,TCF/Wnt firefly luciferase reporter signal,DLD1 [10],1.07 ± 0.078
same,TCF/Wnt firefly luciferase reporter signal,SW480 [11],1.09 ± 0.028
O=c1ccc2cc(O)c(O)cc2o1,cell viability,DLD1 [7],1.03 ± 0.19
same,cell viability,HCT116 [8],1.13 ± 0.028
same,cell viability,SW480 [9],1.04 ± 0.014
same,TCF/Wnt firefly luciferase reporter signal,DLD1 [10],0.994 ± 0.066
same,TCF/Wnt firefly luciferase reporter signal,SW480 [11],0.893 ± 0.015
Cn1cnc([N+](=O)[O-])c1Sc1ncnc2[nH]cnc12,cell viability,DLD1 [7],0.95 ± 0.018
same,cell viability,HCT116 [8],1.02 ± 0.054
same,cell viability,SW480 [9],1.13 ± 0.057
same,TCF/Wnt firefly luciferase reporter signal,DLD1 [10],1.03 ± 0.078
same,TCF/Wnt firefly luciferase reporter signal,SW480 [11],0.965 ± 0.034
O=C(Oc1cc(OC(=O)c2ccccc2)c2c(c1)O[C@H](c1ccc(OC(=O)c3ccccc3)c(OC(=O)c3ccccc3)c1)[C@@H](OC(=O)c1ccccc1)C2)c1ccccc1,cell viability,DLD1 [7],1.04 ± 0.059
same,cell viability,HCT116 [8],1.065 ± 0.0071
same,cell viability,SW480 [9],1.06 ± 0.071
same,TCF/Wnt firefly luciferase reporter signal,DLD1 [10],0.978 ± 0.046
same,TCF/Wnt firefly luciferase reporter signal,SW480 [11],0.972 ± 0.016
COc1cc2nccc(Oc3ccc(NC(=O)NC4CC4)c(Cl)c3)c2cc1C(N)=O [E7080 (Lenvatinib)],cell viability,DLD1 [1]; reporter: 7TFP,1.07 ± 0.085
same,cell viability,DLD1 [1]; reporter: TCF4/Wnt,0.932 ± 0.069
same,cell viability,HCT116 [2],1.06 ± 0.11
same,cell viability,SW480 [3],0.966 ± 0.062
same,TCF/Wnt firefly luciferase reporter signal,DLD1 [4]; reporter: 7TFP,1.44 ± 0.078
same,TCF/Wnt firefly luciferase reporter signal,DLD1 [4]; reporter: TCF4/Wnt,1.2 ± 0.05
same,TCF/Wnt firefly luciferase reporter signal,HCT116 [5],1.31 ± 0.3
same,TCF/Wnt firefly luciferase reporter signal,SW480 [6],0.927 ± 0.34
CC(=O)Nc1nc(C)c(-c2ccc(Cl)c(S(=O)(=O)NCCO)c2)s1,cell viability,DLD1 [1]; reporter: 7TFP,0.939 ± 0.13
same,cell viability,DLD1 [1]; reporter: TCF4/Wnt,0.947 ± 0.0014
same,cell viability,HCT116 [2],0.974 ± 0.051
same,cell viability,SW480 [3],1.1
same,TCF/Wnt firefly luciferase reporter signal,DLD1 [4]; reporter: 7TFP,0.9 ± 0.037
same,TCF/Wnt firefly luciferase reporter signal,DLD1 [4]; reporter: TCF4/Wnt,1 ± 0.08
same,TCF/Wnt firefly luciferase reporter signal,HCT116 [5],1.09 ± 0.085
same,TCF/Wnt firefly luciferase reporter signal,SW480 [6],0.944 ± 0.033
CCCCNc1ccc(C(=O)OCCN(C)C)cc1,cell viability,DLD1 [7],1.04 ± 0.042
same,cell viability,HCT116 [8],1.12 ± 0.085
same,cell viability,SW480 [9],1.02 ± 0.035
same,TCF/Wnt firefly luciferase reporter signal,DLD1 [10],1.1 ± 0.035
same,TCF/Wnt firefly luciferase reporter signal,SW480 [11],0.973 ± 0.0085
CCCCC/C=C/CCC(=O)N[C@H]1[C@H](Oc2c3cc4cc2Oc2ccc(cc2Cl)[C@@H](O[C@@H]2O[C@H](CO)[C@@H](O)[C@H](O)[C@H]2NC(C)=O)[C@@H]2NC(=O)[C@H](NC(=O)[C@@H]4NC(=O)[C@H]4NC(=O)C(Cc5ccc(c(Cl)c5)O3)NC(=O)[C@H](N)c3ccc(O)c(c3)Oc3cc(O)cc4c3)c3ccc(O)c(c3)-c3c(OC4O[C@H](CO)[C@@H](O)[C@H](O)[C@@H]4O)cc(O)cc3[C@@H](C(=O)O)NC2=O)O[C@H](CO)[C@@H](O)[C@@H]1O (some centres undefined) [TEICOPLANIN [A(2-1) shown]],cell viability,DLD1 [7],1.04 ± 0.035
same,cell viability,HCT116 [8],1.01 ± 0.07
same,cell viability,SW480 [9],1.02 ± 0.083
same,TCF/Wnt firefly luciferase reporter signal,DLD1 [10],0.971 ± 0.0071
same,TCF/Wnt firefly luciferase reporter signal,SW480 [11],1 ± 0.04
CC[C@H]1OC(=O)[C@H](C)C(=O)[C@H](C)[C@@H](O[C@@H]2O[C@H](C)C[C@H](N(C)C)[C@H]2O)[C@](C)(OC)C[C@@H](C)C(=O)[C@H](C)[C@H]2N(CCCCn3cnc(-c4cccnc4)c3)C(=O)O[C@]12C,cell viability,DLD1 [7],0.997 ± 0.018
same,cell viability,HCT116 [8],0.968 ± 0.1
same,cell viability,SW480 [9],1.02 ± 0.04
same,TCF/Wnt firefly luciferase reporter signal,DLD1 [10],1.07 ± 0.05
same,TCF/Wnt firefly luciferase reporter signal,SW480 [11],1.07 ± 0.035
CC[C@H]1OC(=O)[C@H](C)[C@@H](O[C@H]2C[C@@](C)(OC)[C@@H](O)[C@H](C)O2)[C@H](C)[C@@H](O[C@@H]2O[C@H](C)C[C@H](N(C)C)[C@H]2O)[C@](C)(O)C[C@@H](C)/C(=N\OCOCCOC)[C@H](C)[C@@H](O)[C@]1(C)O,cell viability,DLD1 [7],1.03 ± 0.079
same,cell viability,HCT116 [8],1.12 ± 0.26
same,cell viability,SW480 [9],1.12 ± 0.057
same,TCF/Wnt firefly luciferase reporter signal,DLD1 [10],0.907 ± 0.13
same,TCF/Wnt firefly luciferase reporter signal,SW480 [11],1.03 ± 0.05
